# Data published in ChEMBL document CHEMBL1157539, “Thousands of chemical starting points for antimalarial lead identification” (Nature, 2010).
# Test system: Plasmodium falciparum
# Test: GSK_TCMDC: Inhibition of Plasmodium falciparum 3D7 in whole red blood cells, using parasite LDH activity as an index of growth. Test compounds present at 2uM
# Format: functional
row,Structure (SMILES),Inhibition
1,COc1cc2c(cc1OCCN1CCC(N3CCCCC3)CC1)N(C(=O)/C=C/c1ccccc1Cl)CC2,100%
2,Cc1ccc(Nc2ccnc(Nc3ccc(F)c(Cl)c3)n2)cc1O.Cl,100%
3,CN1CCCC(CN2CCN(Cc3ccc(-c4cccc(-c5nc6ccccc6[nH]5)c4)cc3)CC2)C1.O=C(O)C(F)(F)F (configuration not stated),100%
4,CCCc1cc(Cc2cnc(N)nc2N)cc(CC)c1O.Cl,87%
5,CN(C)c1ccc(CN2CCC(CNC(=O)c3cc(-c4ccccc4Cl)cs3)C2)cc1.O=C(O)C(F)(F)F (configuration not stated),91%
6,N#CCCN1CCN(Cc2cccc(-c3ccc(-c4nc5ccccc5[nH]4)cc3)c2)CC1.O=C(O)C(F)(F)F,93%
7,COc1ccc2[nH]c(C)cc(=NN=Cc3ccc(F)cc3)c2c1,100%
8,O=C(Nc1ccsc1)Nc1cccc(-c2cccc(-c3nc4cc(C(F)(F)F)ccc4[nH]3)c2)c1,100%
9,O=C(Nc1cccc(-c2ccc(-c3nc4cc(C(F)(F)F)ccc4[nH]3)cc2)c1)c1ccoc1,98%
10,CCc1c(CCNCCCCCCNCCc2ccc(OC)c(OC)c2C)ccc(OC)c1OC.Cl,98%
11,O=C(NCCN1CCCC1)c1cccc(-c2ccc(-c3nc4cc(F)ccc4[nH]3)s2)c1,100%
12,Nc1nc(N)c2cc(Sc3ccc4ccccc4c3)ccc2n1,95%
13,COc1ccc2nccc([C@@H](O)CN3CCC(NCC(=O)Nc4cc(F)cc(F)c4)CC3)c2n1.O=C(O)C(=O)O,89%
14,COc1cc(CCCOc2c(N)nc(N)nc2N)cc(OC)c1OC,88%
15,O=C(NC1CCC(N2CCC(Cc3ccc(F)cc3)CC2)CC1)c1cc2ccccc2[nH]1 (configuration not stated),98%
16,Fc1cc(Cl)ccc1Nc1ccnc2cc(-c3scnc3CNCCN3CCOCC3)ccc12,99%
17,FC(F)(F)c1ccc2[nH]c(-c3ccc(-c4cccc(CNCCc5ccncc5)c4)s3)nc2c1.O=C(O)C(F)(F)F,100%
18,COCCCC1C(=O)OC2CCCC21 (configuration not stated),93%
19,COc1cc2c(cc1NS(=O)(=O)c1ccc(OCc3ccc(Br)cc3)cc1)CCN(C1CCC1)CC2.Cl,94%

row,Structure (SMILES),Inhibition
1,Cc1cc(CNCC2CCC(CNCCCc3ccccc3)CC2)ccc1O (configuration not stated),100%
2,CCNc1cc(C(=O)N[C@@H](Cc2ccccc2)[C@H](O)CN[C@H](C)c2ccccc2)cc(N2CCCC2=O)c1,97%
3,COc1ccc(CNCc2cccc(-c3csc(-c4nc5ccccc5[nH]4)c3)c2)cc1.O=C(O)C(F)(F)F,100%
4,Cc1csc2nc(-c3ccccn3)nc(Nc3ccncn3)c12.O=C(O)C(F)(F)F,97%
5,Cc1cc(=NN=CC=Cc2ccccc2)c2ccc(F)cc2[nH]1,100%
6,CCOC(=O)CCc1cc(F)c(F)c(OC[C@H](O)CNC(C)(C)C(O)c2ccc3ccccc3c2)c1.Cl (some centres not stated),99%
7,CNc1ccc(CNCc2ccc(-c3ccc(-c4nc5cccc(C)c5[nH]4)s3)cc2)cc1.O=C(O)C(F)(F)F,100%
8,COc1cc(Nc2nccc(Nc3ccc4c(C)n[nH]c4c3)n2)cc2ccccc12.Cl,100%
9,CN(C)Cc1ccc2nc(-c3cccc(Cc4cc(Cl)ccc4OCc4ccc(Cl)cc4F)n3)[nH]c2c1.Cl,93%
10,c1ccc(CN2CCC(Nc3ccc(-c4c[nH]nc4-c4ccccn4)nc3)CC2)cc1,97%
11,O=S(=O)(c1cccc(C(F)(F)F)c1)N1CCC(CO)(Cc2cccc(C(F)(F)F)c2)CC1,100%
12,CC(Cc1ccc(CN(CC(N)=O)Cc2ccc(CC(C)NCCc3cccc(Cl)c3)cc2)cc1)NCCc1cccc(Cl)c1.O=C(O)C(F)(F)F (configuration not stated),95%
13,O=C(/C=C/c1ccc(Cl)c(Cl)c1)NCCCCCN1CCCN(C(=S)Nc2ccc(Cl)cc2)CC1,86%
14,Oc1ccc2[nH]c(-c3cccc(F)c3)nc2c1CN1CCC(O)(c2ccccc2)CC1,97%
15,O=C(O)C(F)(F)F.O=c1[nH]ccc2nc(N[C@@H]3CCNC3)nc(Nc3cccc(S(=O)(=O)N4CCOCC4)c3)c12,90%
16,O=C(NCCCCN1CCC(c2ccc3ccccc3c2)CC1)c1ccc(NC(=O)c2ccc(Cl)cc2)cc1,100%
17,Cc1ccc(NC(=S)N2CCCN(CCCCCNC(=O)/C=C/c3ccc(Cl)c(Cl)c3)CC2)cc1Cl,93%
18,CCN(CC)CCN(Cc1ccc(-c2ccc(C(F)(F)F)cc2)cc1)C(=O)Cn1c(SCc2ccc(F)c(F)c2F)nc(=O)c2c1CCC2.O=C(O)C(O)C(O)C(=O)O,91%
